Laboratory results: the supplement of paper PMC11732987, “Enantioselective OTUD7B fragment discovery through chemoproteomics screening and high-throughput optimisation” (Communications Chemistry, 2025)

Legend:
Assay in all cases: log2 ratio of Biotin-Ahx-Ub-VS probe labelling (fragment/DMSO); higher = less target engagement (more negative = stronger competition), active = hit call of the paper (q ≤ 0.05, log2 ratio ≤ -1)
Settings in all cases: compound concentration: 200 uM; treatment time: 3 h
USP34 = USP34 (UniProt Q70CQ2)
USP34, sequence (Q70CQ2 whole entry, the tested form may be a part): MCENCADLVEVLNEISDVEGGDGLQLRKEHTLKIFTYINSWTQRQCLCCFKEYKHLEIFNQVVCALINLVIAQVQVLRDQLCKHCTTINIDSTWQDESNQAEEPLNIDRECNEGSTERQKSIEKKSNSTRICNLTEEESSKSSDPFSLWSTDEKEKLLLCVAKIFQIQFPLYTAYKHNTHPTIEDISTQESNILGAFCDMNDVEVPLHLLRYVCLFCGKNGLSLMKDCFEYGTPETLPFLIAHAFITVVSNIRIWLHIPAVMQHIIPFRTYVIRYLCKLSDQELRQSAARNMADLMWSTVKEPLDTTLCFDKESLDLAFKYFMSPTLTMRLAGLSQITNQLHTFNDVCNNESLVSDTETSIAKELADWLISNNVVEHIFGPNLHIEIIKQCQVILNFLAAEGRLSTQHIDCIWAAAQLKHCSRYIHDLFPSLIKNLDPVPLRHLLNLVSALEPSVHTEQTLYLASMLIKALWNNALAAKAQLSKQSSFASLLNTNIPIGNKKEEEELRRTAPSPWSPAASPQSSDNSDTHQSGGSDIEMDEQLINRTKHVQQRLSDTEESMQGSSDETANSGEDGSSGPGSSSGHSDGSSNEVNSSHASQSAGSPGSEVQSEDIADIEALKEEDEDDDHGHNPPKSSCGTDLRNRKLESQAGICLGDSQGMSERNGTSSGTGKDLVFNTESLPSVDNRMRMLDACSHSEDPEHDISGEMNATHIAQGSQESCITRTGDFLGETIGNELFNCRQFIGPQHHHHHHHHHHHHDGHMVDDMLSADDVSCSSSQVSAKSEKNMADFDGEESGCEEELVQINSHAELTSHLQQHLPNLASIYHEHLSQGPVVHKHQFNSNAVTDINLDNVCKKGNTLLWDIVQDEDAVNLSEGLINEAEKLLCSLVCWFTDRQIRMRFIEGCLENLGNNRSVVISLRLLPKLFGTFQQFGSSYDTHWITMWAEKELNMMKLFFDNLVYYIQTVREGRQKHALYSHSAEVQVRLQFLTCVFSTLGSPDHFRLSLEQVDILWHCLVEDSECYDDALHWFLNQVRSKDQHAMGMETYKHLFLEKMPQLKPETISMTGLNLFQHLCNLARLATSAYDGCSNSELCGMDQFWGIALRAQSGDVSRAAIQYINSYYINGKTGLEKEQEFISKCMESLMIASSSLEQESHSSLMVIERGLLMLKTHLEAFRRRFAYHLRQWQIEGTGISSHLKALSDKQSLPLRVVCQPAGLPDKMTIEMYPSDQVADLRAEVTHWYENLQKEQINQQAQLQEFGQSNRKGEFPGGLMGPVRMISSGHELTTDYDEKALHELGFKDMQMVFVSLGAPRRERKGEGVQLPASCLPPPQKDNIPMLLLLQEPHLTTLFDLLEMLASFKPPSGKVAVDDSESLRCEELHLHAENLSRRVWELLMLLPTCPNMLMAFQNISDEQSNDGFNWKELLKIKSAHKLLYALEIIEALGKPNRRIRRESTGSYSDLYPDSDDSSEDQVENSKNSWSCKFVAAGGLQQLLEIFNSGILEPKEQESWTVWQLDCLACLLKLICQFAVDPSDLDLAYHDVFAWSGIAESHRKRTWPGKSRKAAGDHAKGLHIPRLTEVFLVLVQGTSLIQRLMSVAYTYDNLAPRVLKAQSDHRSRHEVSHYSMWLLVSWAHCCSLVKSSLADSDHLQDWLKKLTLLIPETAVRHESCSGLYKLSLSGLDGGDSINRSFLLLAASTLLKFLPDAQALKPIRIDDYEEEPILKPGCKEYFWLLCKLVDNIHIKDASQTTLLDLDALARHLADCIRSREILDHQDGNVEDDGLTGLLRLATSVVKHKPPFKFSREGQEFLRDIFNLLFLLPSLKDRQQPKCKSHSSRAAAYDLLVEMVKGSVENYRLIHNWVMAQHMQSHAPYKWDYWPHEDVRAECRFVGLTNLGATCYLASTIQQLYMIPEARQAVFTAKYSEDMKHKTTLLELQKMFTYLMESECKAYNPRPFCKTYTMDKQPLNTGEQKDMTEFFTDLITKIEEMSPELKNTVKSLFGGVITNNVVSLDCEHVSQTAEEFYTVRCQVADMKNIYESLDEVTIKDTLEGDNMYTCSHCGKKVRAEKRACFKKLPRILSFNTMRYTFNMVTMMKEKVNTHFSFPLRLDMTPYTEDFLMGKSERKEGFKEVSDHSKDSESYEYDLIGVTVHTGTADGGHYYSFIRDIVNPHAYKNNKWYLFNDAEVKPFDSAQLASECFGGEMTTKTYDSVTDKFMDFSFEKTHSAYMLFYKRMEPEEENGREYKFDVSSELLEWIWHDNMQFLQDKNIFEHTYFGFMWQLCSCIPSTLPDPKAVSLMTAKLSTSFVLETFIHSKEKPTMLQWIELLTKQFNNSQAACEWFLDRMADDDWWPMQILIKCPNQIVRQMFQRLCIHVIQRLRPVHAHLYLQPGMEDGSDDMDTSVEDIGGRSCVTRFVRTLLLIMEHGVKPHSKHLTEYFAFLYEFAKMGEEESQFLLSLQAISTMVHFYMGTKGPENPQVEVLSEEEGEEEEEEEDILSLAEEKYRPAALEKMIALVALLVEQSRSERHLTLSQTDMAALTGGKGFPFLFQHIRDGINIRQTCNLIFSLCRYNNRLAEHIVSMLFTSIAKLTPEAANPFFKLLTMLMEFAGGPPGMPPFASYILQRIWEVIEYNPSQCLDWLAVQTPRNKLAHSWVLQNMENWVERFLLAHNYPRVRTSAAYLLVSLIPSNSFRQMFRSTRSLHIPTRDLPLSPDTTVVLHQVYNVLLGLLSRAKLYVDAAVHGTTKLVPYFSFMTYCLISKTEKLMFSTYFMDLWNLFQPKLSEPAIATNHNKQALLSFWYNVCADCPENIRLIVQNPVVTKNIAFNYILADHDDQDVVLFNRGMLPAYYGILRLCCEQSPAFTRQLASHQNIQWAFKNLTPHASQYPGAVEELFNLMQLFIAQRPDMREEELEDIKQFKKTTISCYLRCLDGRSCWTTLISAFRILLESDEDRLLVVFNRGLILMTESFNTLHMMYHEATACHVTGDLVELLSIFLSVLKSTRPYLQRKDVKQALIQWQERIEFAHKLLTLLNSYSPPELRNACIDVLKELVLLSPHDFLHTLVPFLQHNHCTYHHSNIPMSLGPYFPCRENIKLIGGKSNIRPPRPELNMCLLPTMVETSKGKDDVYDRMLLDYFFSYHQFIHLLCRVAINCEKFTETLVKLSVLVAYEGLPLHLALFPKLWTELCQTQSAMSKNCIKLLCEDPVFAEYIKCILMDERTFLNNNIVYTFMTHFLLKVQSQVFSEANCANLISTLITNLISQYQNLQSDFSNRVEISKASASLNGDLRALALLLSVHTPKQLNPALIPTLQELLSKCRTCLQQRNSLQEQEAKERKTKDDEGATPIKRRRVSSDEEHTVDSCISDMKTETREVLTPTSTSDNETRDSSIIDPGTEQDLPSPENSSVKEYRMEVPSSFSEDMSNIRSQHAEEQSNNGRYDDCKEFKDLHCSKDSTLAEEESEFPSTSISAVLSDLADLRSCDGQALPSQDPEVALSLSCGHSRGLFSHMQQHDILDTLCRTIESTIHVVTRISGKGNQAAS
Procedure, shortened: (§1)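 HEK293T lysate, 495 µg per sample in Tris/CHAPS/IGEPAL buffer with protease inhibitors, was treated in triplicate with fragment at 200 µM or vehicle for 3 h and then with Biotin-Ahx-Ub-VS at 0.5 µM final for 1 h. Labelled DUBs were NeutrAvidin-enriched, digested with LysC and trypsin, and run by diaPASEF LC-MS/MS. Spectronaut label-free quantities were global-median-normalised, and values are average log2 fragment/vehicle ratios by unpaired t-test on proteins with ≥2 unique peptides.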

USP36 = target: T1, USP36 (UniProt Q9P275)
T1 sequence (whole entry): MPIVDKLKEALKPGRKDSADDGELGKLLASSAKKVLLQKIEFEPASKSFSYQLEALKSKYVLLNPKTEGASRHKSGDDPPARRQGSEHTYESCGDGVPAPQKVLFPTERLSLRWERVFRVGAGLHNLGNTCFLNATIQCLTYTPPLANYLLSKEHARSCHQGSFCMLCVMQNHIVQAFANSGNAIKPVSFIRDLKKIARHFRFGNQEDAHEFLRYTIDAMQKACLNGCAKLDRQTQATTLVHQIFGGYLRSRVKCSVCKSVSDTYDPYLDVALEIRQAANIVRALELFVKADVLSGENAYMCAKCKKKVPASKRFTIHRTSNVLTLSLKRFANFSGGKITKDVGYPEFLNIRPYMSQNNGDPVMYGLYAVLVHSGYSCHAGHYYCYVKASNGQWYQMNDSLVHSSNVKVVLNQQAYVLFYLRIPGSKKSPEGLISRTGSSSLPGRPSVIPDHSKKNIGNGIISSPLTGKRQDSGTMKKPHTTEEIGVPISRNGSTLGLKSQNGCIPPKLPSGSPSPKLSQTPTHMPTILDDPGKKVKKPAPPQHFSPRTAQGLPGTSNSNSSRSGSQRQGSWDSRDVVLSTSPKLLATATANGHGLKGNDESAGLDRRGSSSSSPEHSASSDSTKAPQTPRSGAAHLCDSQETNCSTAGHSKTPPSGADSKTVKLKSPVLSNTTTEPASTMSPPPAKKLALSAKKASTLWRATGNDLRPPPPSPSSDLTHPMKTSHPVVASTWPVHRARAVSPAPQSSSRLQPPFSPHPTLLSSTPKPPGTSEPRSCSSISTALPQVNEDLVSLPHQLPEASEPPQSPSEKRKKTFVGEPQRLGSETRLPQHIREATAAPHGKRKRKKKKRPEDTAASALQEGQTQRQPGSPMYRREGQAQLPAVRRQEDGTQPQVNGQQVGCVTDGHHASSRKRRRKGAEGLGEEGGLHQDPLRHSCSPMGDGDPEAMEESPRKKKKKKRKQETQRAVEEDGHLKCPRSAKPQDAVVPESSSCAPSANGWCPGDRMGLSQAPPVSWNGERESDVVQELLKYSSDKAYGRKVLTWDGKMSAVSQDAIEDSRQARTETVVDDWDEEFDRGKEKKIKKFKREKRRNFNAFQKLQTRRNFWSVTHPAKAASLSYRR
Procedure, shortened: as §1

USP38 = target: T2, USP38 (UniProt Q8NB14)
T2 sequence (whole entry): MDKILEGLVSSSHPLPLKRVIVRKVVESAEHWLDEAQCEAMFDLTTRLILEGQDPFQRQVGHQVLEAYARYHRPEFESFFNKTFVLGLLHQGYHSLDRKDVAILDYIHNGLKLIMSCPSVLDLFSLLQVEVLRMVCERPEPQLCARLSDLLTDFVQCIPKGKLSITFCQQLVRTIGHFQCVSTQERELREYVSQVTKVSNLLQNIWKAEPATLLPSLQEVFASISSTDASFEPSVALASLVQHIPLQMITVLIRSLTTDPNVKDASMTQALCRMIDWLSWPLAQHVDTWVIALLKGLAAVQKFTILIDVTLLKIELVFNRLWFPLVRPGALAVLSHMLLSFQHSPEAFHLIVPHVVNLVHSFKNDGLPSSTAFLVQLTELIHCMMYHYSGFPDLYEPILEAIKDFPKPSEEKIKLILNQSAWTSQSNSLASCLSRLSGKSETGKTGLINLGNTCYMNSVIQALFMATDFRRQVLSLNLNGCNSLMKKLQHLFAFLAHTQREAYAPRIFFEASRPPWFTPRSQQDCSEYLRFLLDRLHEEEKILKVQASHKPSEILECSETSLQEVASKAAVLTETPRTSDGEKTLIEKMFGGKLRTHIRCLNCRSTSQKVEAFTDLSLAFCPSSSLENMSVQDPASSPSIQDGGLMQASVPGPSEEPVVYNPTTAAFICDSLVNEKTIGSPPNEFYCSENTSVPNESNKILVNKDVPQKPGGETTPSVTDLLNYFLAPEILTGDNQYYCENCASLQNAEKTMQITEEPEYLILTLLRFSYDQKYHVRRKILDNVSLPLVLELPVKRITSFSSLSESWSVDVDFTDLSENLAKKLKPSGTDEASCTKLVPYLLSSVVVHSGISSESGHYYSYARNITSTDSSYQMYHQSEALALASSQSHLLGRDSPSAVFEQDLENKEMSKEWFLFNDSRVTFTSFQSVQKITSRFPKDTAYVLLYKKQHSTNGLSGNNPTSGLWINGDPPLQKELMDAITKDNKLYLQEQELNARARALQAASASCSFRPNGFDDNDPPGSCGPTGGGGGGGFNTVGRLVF
Procedure, shortened: as §1

USP39 = target: T3, USP39 (UniProt Q53GS9)
T3 sequence (whole entry): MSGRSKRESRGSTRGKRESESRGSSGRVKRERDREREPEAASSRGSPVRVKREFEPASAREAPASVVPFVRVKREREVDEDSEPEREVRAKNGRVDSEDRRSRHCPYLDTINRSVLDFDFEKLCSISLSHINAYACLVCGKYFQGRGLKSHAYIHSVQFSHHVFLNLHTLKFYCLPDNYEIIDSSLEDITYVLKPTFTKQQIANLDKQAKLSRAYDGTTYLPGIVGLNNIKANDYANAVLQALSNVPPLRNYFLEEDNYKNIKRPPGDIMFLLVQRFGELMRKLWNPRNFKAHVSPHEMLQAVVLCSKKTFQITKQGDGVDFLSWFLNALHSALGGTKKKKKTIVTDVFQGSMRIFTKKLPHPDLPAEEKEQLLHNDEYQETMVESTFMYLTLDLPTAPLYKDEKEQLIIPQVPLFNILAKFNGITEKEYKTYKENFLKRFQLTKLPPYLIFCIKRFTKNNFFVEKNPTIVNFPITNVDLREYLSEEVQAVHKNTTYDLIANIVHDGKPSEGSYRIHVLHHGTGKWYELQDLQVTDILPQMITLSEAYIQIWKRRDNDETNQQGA
Procedure, shortened: as §1

USP4 = target: T4, USP4 (UniProt Q13107)
T4 sequence (whole entry): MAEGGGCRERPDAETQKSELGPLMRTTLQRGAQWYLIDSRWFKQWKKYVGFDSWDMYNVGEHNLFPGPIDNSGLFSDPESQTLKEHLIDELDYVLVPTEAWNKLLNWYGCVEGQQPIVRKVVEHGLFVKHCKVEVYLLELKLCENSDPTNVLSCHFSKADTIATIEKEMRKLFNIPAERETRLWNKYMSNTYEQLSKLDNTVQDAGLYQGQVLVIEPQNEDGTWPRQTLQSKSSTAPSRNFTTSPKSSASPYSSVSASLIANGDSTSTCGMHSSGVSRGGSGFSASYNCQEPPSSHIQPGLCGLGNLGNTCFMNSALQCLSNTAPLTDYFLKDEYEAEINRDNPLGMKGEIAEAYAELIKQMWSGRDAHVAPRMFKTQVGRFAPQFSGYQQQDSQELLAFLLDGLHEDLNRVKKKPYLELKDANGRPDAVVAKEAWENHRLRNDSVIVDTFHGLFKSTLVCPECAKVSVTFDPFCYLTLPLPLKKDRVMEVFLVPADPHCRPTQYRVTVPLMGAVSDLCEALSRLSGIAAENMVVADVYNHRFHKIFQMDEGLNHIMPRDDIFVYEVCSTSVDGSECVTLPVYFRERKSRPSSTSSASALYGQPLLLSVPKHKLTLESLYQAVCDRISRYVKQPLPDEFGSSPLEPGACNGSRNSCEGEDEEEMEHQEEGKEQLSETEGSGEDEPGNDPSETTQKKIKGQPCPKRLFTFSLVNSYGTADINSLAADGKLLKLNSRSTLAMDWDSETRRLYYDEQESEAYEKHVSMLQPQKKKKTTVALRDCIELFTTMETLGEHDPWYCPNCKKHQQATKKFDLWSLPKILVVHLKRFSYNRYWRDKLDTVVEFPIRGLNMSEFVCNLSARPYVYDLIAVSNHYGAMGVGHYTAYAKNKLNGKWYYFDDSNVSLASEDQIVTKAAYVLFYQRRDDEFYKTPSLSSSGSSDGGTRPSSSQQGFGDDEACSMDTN
Procedure, shortened: as §1

Measured: log2 ratio of Biotin-Ahx-Ub-VS probe labelling

Cl.Cn1nccc1C(NC(=O)CCl)c1ccccc1 (stereo not given)
inactive: USP34 -0.0966 | USP36 0.193 | USP38 -0.0261 | USP39 0.0185 | USP4 -0.116
